Test results taken from PubChem BioAssay (NCATS).
Results filed as inconclusive are left out. Activity calls are given as the source filed them. The call rests on the fitted dose curve; in most records, active means well fitted curve in the direction sought with a large enough effect; inconclusive means small, poorly fitted or top-dose-only effect, or another doubt; inactive means no such curve, though single readings can be large; an effect the other way counts as inactive or inconclusive.

Legend:
[1] = target: Cellular tumor antigen p53 (Homo sapiens) (UniProt P04637); assay: Primary qHTS for small molecule compounds that upregulate eGFP-tagged delta133p53alpha (in N-terminal) cells. (AID 2060322); settings: NCI-H358 eGFP-delta133p53alpha fluorescence, 24 h; activation: stronger effect = higher value;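 further: cells pre-induced with doxycycline then dosed without doxycycline; series mostly up to about 56 µM; 0% = DMSO vehicle and 100% = reference activator; nearly all actives have a fitted effect of over 75% in size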
Chain of Cellular tumor antigen p53 (Homo sapiens) (P04637 whole entry, looked up): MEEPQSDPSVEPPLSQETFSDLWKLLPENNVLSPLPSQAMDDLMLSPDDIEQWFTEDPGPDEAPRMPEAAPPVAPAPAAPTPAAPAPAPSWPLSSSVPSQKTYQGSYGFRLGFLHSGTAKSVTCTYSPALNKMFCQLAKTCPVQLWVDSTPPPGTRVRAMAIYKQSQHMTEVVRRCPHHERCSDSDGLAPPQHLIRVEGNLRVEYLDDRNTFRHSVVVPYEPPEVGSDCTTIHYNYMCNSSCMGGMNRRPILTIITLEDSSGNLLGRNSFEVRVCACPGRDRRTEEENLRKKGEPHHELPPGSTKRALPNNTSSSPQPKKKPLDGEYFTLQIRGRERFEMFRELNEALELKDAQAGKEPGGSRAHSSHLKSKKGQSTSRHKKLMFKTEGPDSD
How it was run: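 NCI-H358 cells pre-induced 24 h with 10 ng/ml doxycycline for eGFP-delta133p53alpha, plated dox-free and exposed 24 h at 37C to titrated compounds. Fixed, Hoechst-stained; gated GFP peak intensity by laser scanning cytometry, normalized to DMSO (0%) and 57.5 uM 5-azacytidine (100%).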

[2] = target: Aldehyde dehydrogenase, mitochondrial (Homo sapiens) (UniProt P05091); assay: qHTS for Inhibitors of the Aldehyde Dehydrogenase Family (ALDH2) Primary screen (AID 2061308);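 further: plate controls were vehicle for no effect and reference inhibitor for full effect; nearly all actives have a fitted effect of over 55% in size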
[3] = target: Retinaldehyde dehydrogenase 3 (Homo sapiens) (UniProt P47895); assay: qHTS for Inhibitors of the Aldehyde Dehydrogenase Family (ALDH1A3) Primary screen (AID 2061315);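 further: plate controls were DMSO vehicle for no effect and reference inhibitor for full effect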

C=C1[C@@H]2CC[C@@]3(C)[C@H](c4ccoc4)OC(=O)C[C@]13O[C@H]1CC(=O)C(C)(C)[C@H](C(O)C(=O)OC)[C@]12C (some centres not stated)
inactive: activation [1] 8.04% | Potency [2] | Potency [3]

CCCCn1c(-c2ccccc2)nc(-c2ccccc2)c1CN(Cc1ccc2c(c1)OCO2)Cc1ccc2c(c1)OCO2
inactive: activation [1] -10% | Potency [2] | Potency [3]

CC(=O)OC1CC2(C)C(CCC(C)C23Cc2c(O)cc4c(c2O3)CNC4=O)C(C)(C)C1O (configuration not stated)
inactive: activation [1] 9.92% | Potency [2] | Potency [3]

CCC[C@@H](NC(=O)N1C(=O)C(CC)(CC)[C@@H]1Oc1ccc(C(=O)N2CCN(C)CC2)cc1)c1ccc2c(c1)OCO2
inactive: activation [1] -10.5% | Potency [2] | Potency [3]

O=C(c1ccc(F)cc1)N1CCCC(c2nc(-c3ccc(F)cc3)no2)C1 (configuration not stated)
inactive: activation [1] -1.91% | Potency [2] | Potency [3]

CC(=O)OC1C(CO)OC(O[C@H]2[C@H](OC(=O)[C@]34CCC(C)(C)C[C@H]3C3=CCC5[C@@]6(C)CC[C@H](O[C@@H]7O[C@H](C(=O)O)[C@@H](O)[C@H](O[C@@H]8OC[C@@H](O)[C@H](O)[C@H]8O)[C@H]7O[C@@H]7O[C@H](CO)[C@H](O)[C@H](O)[C@H]7O)[C@@](C)(C=O)C6CC[C@@]5(C)[C@]3(C)C[C@H]4O)O[C@H](C)[C@H](OC3OC(C)C(OC4OCC(O)C(O)C4O)C(O)C3O)[C@@H]2O)C(O)C1O (some centres not stated)
inactive: activation [1] 4.58% | activity change, negative = inhibition [2] -12.7% [at 11.2 µM] | activity change, negative = inhibition [3] 4.72% [at 11.2 µM]

CC(=O)OC1C(OC(=O)c2ccccc2)C2C(C)(C)CC(=O)CC2(C)C23CCC(C)(C2)C(O)CC13 (configuration not stated)
inactive: activation [1] -22.3% | Potency [2] | Potency [3]

COc1cc(C)c(C(=O)OC2C(C)OC(OC3CCC(C)C4C3C=C(C)C3/C(C)=C\CC/C(C)=C/C5(C)C=C(C(=O)O)C(C)CC56OC(=O)/C(=C(\O)C34C)C6=O)C(O)C2O)c(OC)c1 (configuration not stated)
inactive: activation [1] 10.7% | Potency [2] | Potency [3]

C/C(=C\C1CCC(C)C2CCC3(C)OC123)C(=O)O (configuration not stated)
inactive: activation [1] 8.04% | Potency [2] | Potency [3]

O=C(OC[C@H]1O[C@H](O[C@]2(CO)O[C@H](CO)[C@@H](O)[C@@H]2O)[C@H](O)[C@@H](O)[C@@H]1O)c1ccc(O)cc1
inactive: activation [1] -2.68% | Potency [2] | Potency [3]

COc1cc(CCCO)ccc1O[C@@H]1O[C@H](CO)[C@@H](O)[C@H](O)[C@H]1O
inactive: activation [1] -16.1% | Potency [2] | Potency [3]

CC1(C)C[C@H](O)C[C@@]2(C)OC(=O)C=C12
inactive: activation [1] 19.6% | Potency [2] | Potency [3]

CC(=O)O[C@@H]1C[C@@H](OC(C)=O)C(C)(C)/C=C/[C@H](C)[C@H](OC(C)=O)[C@@]2(O)C[C@H](C)[C@H](OC(=O)c3ccccc3)[C@@H]2/C=C/1C
inactive: activation [1] -3.82% | Potency [2] | Potency [3]

C=C1CC2C(C)(CCC(=O)O)C(C(C)(C)O)CCC2(C)C2C(=O)OC(C)(C(=O)OC)C(=O)C12C (configuration not stated)
inactive: activation [1] 10.7% | Potency [2] | Potency [3]

Nc1nc(O)c(C2=C3C(=Nc4ccccc43)C(=O)NCC2)[nH]1
inactive: activation [1] -1.79% | Potency [2] | Potency [3]

C/C=C1/C[N+](C)([O-])C2Cc3c([nH]c4ccccc34)C(=O)CC1C2C(=O)OC (configuration not stated)
inactive: activation [1] -9.82% | Potency [2] | Potency [3]

C/C=C(\C)C(=O)O[C@@H]1CC2[C@@H](CC=C3C[C@@H](O[C@H]4C[C@H](OC)[C@H](O[C@H]5C[C@H](OC)[C@H](O[C@@H]6O[C@H](C)[C@@H](O[C@H]7C[C@H](OC)[C@H](O[C@@H]8O[C@H](CO)[C@@H](O)[C@H](O)[C@H]8O)[C@@H](C)O7)[C@H](OC)[C@H]6O)[C@@H](C)O5)[C@@H](C)O4)CC[C@@]32C)[C@@]2(O)CC[C@H](C(C)=O)[C@@]12C (some centres not stated)
inactive: activation [1] 9.92% | activity change, negative = inhibition [2] 12% [at 11.2 µM] | activity change, negative = inhibition [3] 11% [at 11.2 µM]

CC1=C2C(=O)C=C(CO)[C@@H]2[C@H]2OC(=O)[C@H](C)[C@@H]2[C@@H](O)C1
inactive: activation [1] -3.57% | Potency [2] | Potency [3]

Cc1ccccc1NC(=O)Nc1ccc(CC(=O)N(C)[C@@H](CC(C)C)C(=O)NCC[C@H](NC(=O)[C@@H]2CCCN2S(=O)(=O)c2cc(Cl)cc(Cl)c2)C(=O)O)cc1
inactive: activation [1] 1.67% | Potency [2] | Potency [3]
